This note sets out measurements from PubChem BioAssay (NCATS).

Inconclusive results are not listed. Unmarked numbers belong to inactive results. Calls come from the whole dose curve; as a rule, active = well fitted inhibition curve with a large enough effect; inconclusive = small, poorly fitted or top-dose-only effect; inactive = flat fitted curve, though single readings scatter.

The test concerns the target Aldehyde dehydrogenase, mitochondrial (Homo sapiens) (UniProt P05091). As to the kind of experiment: qHTS for Inhibitors of the Aldehyde Dehydrogenase Family (ALDH2) Primary screen (AID 2061308).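 Note: plate controls were vehicle for no effect and reference inhibitor for full effect; nearly all actives have a fitted effect of over 55% in size.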 The note with it: ALDH2 enzyme inhibition qHTS, 1536-well; series mostly up to 56 µM; activity change, negative = inhibition: at the top concentration. For orientation: Quantitative high-throughput screening tests each substance at several concentrations.
On to `CC(C)=CCC(O)[C@](C)(O)C1[C@H](O)C[C@@]2(C)C3CC=C4C(C[C@H](O)[C@@H](O[C@@H]5O[C@H](CO)[C@@H](O)[C@H](O)[C@H]5O)C4(C)C)[C@]3(C)C(=O)C[C@]12C` (stereo not given in full), for which the “activity change, negative = inhibition” value is 4.81% [at 16.9 µM].

Regarding `O=C(/C=C/c1ccccc1)OC[C@]12O[C@H]1[C@@H](O)[C@@H]1C=CO[C@@H](O[C@@H]3O[C@H](CO)[C@@H](O)[C@H](O)[C@H]3O)[C@@H]12`, the “activity change, negative = inhibition” value is 0.679% [at 28 µM].

In the case of `CC(O)(CC(=O)O)CC(=O)OCc1ccc(O[C@@H]2O[C@H](CO)[C@@H](O)[C@H](O)[C@H]2O)cc1` (stereo not given in full), the “activity change, negative = inhibition” value was 3.54% [at 28 µM].

Take `CC1CCC2(C=O)C(CO)=CCCC2C1(C)CC(=O)O` (stereo not given): the “activity change, negative = inhibition” value is -12.7%.

Regarding `C=C1C2CCC3CC2(CC(O)C2(O)C1CC(OC1OC(CO)C(O)C(O)C1O)C2(C)C)CC3(C)O` (stereo not given), the “activity change, negative = inhibition” value is -0.768% [at 28 µM].

Turning to `COc1cccc2c1CCC[C@H]2CN(C)CCc1ccc2ccoc2c1`, the “activity change, negative = inhibition” value is -2.86%.

For `CC(C)NC[C@H](O)COc1ccc(CCOCC2CC2)cc1`, the “activity change, negative = inhibition” value was -7.11%.

For the compound `C/C(=C/CCC(CO)C1CCC2(C)C3CCC4C(C)(C)C(OC5OC(CO)C(O)C(O)C5O)CC(O)C45CC35CCC12C)COC1OC(CO)C(O)C(O)C1O` (stereo not given), the “activity change, negative = inhibition” value is 0.82% [at 16.9 µM].

Take `CC(=O)c1cc2c(cc1O)OC(C)(C)C=C2`: the “activity change, negative = inhibition” value was 0.271%.

`CC(C)(C)CCN1C[C@@H]2C(CNC(=O)c3cc(Cl)cc(Cl)c3)[C@@H]2C1` (stereo not given in full): the “activity change, negative = inhibition” value is 1.39%.

`C=C1C(=O)O[C@@H]2[C@H]1CC(=O)[C@H](C)[C@@](O)(C(=O)/C=C/C)[C@H]2OC(=O)C(C)CC` (stereo not given in full): the “activity change, negative = inhibition” value is 21.3%.

For the compound `OCC1=C[C@@H](O)[C@@H]2C=CO[C@@H](O[C@@H]3O[C@H](CO)[C@@H](O)[C@H](O)[C@H]3O)[C@H]12`, the “activity change, negative = inhibition” value is 5.38%.

As for `CC(C)(OC1OC(CO)C(O)C(O)C1O)C1CCC(O)(CO)C2CC(O)C(C)(O)C2C1` (stereo not given), the “activity change, negative = inhibition” value is -1.63% [at 28 µM].

As to `CC(=O)NC(C(=O)OC1CCC(C)(C)C2CC=C3C(=O)OCC3(O)C12C)C(C)C` (stereo not given), the “activity change, negative = inhibition” value is -2.53% [at 28 µM].

In the case of `C[C@]12CCC[C@](C)(C(=O)O)C1[C@@H](O)[C@@H](O)C13CC(CCC12)C(CO)(O[C@@H]1O[C@H](CO)[C@@H](O)[C@H](O)[C@H]1O)C3` (stereo not given in full), the “activity change, negative = inhibition” value was -16.3% [at 28 µM].

On to `CCc1cc(S(=O)(=O)O)c2cc(C(C)C)cccc1-2`, for which the “activity change, negative = inhibition” value was -20.1%.

Turning to `CC1=CC[C@]2(C(=O)O[C@@H]3O[C@H](CO[C@@H]4O[C@H](CO)[C@@H](O[C@@H]5O[C@@H](C)[C@H](O)[C@@H](O)[C@H]5O)[C@H](O)[C@H]4O)[C@@H](O)[C@H](O)[C@H]3O)CC[C@]3(C)C(CCC4[C@@]5(C)C[C@@H](O)[C@H](O)[C@@](C)(CO)C5CC[C@]43C)C2C1C` (stereo not given in full), the “activity change, negative = inhibition” value was 2.79% [at 16.9 µM].

Take `Nc1nc2c(ncn2CCC(CO)CO)c(=O)[nH]1`: the “activity change, negative = inhibition” value is 12%.

Consider `CCN1CCN(Cc2ccc(-c3cc4c(NC(C)c5ccccc5)ncnc4[nH]3)cc2)CC1` (stereo not given), for which the “activity change, negative = inhibition” value was 8.64%.

As for `COC1CC(O[C@H]2CC[C@@]3(C)C(CCC4C3[C@H](OC(C)=O)[C@@H](OC(=O)/C=C/c3ccccc3)[C@]3(C)C(C(C)=O)CC[C@]43O)C2)OC(C)C1OC1CC(OC)C(OC2CC(OC)C(OC3OC(C)C(OC4OC(CO)C(O)C(O)C4O)C(OC)C3O)C(C)O2)C(C)O1` (stereo not given in full), the activity change, negative = inhibition was 6.42% [at 11.2 µM].

For `OC[C@H]1O[C@@H](OC[C@H]2O[C@@H](OC/C=C/c3ccccc3)[C@H](O)[C@@H](O)[C@@H]2O)[C@@H](O)[C@@H]1O`, the “activity change, negative = inhibition” value is 11.2% [at 28 µM].

As to `C/C(=C\C1CCC(C)C2CCC3(C)OC123)C(=O)O` (stereo not given), the “activity change, negative = inhibition” value is -10.6%.

Consider `COC(=O)CCc1cc2ccoc2c(OC)c1O[C@@H]1O[C@H](CO)[C@@H](O)[C@H](O)[C@H]1O`, for which the “activity change, negative = inhibition” value is 3.67% [at 28 µM].

Consider `C[C@]12CCC(=O)C=C1[C@@H](O)C[C@@H]1[C@@H]2[C@@H](O)C[C@@]2(C)[C@H]1CC[C@]2(O)C(=O)CO`, for which the “activity change, negative = inhibition” value is -1.01%.

Take `[N-]=[N+]=N[C@]1(CO)O[C@@H](n2ccc(=O)[nH]c2=O)[C@@H](O)[C@@H]1O`: the “activity change, negative = inhibition” value is -7.49%.

For the compound `CC(C)C1=CC2C(CC[C@]2(C)O)[C@](C)(O)CC1` (stereo not given in full), the “activity change, negative = inhibition” value is -2.42%.

In the case of `CC1(C)CCCC2(C)C=C(C(=O)O)C(O)CC12` (stereo not given), the “activity change, negative = inhibition” value is 3.58%.

Take `Cc1cc(O)c(C(C)C)cc1O[C@@H]1O[C@H](CO)[C@@H](O)[C@H](O)[C@H]1O`: the “activity change, negative = inhibition” value was 2.18%.

For `CC1=CC(=O)C2(OC3OC(C)C(O)C(OC(=O)/C=C/c4ccccc4)C3O)C=COC(OC3OC(CO)C(O)C(O)C3O)C12` (stereo not given), the “activity change, negative = inhibition” value was -6.41% [at 16.9 µM].

`CC/C=C\CC1C(=O)C=CC1(CCCCC1CCC(=O)O1)OC(C)=O` (stereo not given): the “activity change, negative = inhibition” value is -12.6%.

With `O=C1NC(=O)C(c2cnc3ccccn23)=C1c1cn2c3c(cccc13)CN(C(=O)N1CCOCC1)CC2`, the “activity change, negative = inhibition” value was 11.7%.

On to `C=C1C(OC2OCC(O)C(O)C2O)CC2C(C)(C)C(O)CCC2(C)C1CC/C(C)=C\CO` (stereo not given), for which the “activity change, negative = inhibition” value is 2.03% [at 28 µM].

Consider `CCC(C)C(=O)O[C@H]1C[C@](C)(O)[C@]23OC(C)(C)[C@H](C[C@H](OC(=O)c4ccccc4)[C@]2(COC(C)=O)[C@H]1OC(=O)C(C)CC)[C@H]3OC(C)=O` (stereo not given in full), for which the “activity change, negative = inhibition” value is -18.3% [at 16.9 µM].

For `CC1(C)C2CCC1(C)C(OC(=O)C(O)(CC(=O)O)CC(=O)O)C2` (stereo not given), the “activity change, negative = inhibition” value is -11.6%.

Consider `CCC(C)CC(=O)OC1C(=O)C(CO)=CC(O)C1C(C)C` (stereo not given), for which the “activity change, negative = inhibition” value was 7.21%.

Take `CC(C)=CCC[C@](C)(O[C@@H]1O[C@H](CO[C@@H]2O[C@H](CO)[C@@H](O)[C@H](O)[C@H]2O)[C@@H](O)[C@H](O)[C@H]1O)C1CC[C@]2(C)[C@@H]1[C@H](O)CC1[C@@]3(C)CC[C@H](O[C@@H]4O[C@H](CO)[C@@H](O)[C@H](O)[C@H]4O[C@@H]4O[C@H](CO)[C@@H](O)[C@H](O)[C@H]4O)C(C)(C)[C@@H]3CC[C@]12C` (stereo not given in full): the “activity change, negative = inhibition” value was 1.9% [at 16.9 µM].

In the case of `C=C1CCC2C(C)(C)CCC[C@]2(C)[C@H]1CC/C(C)=C/C(=O)O` (stereo not given in full), the “activity change, negative = inhibition” value was 3.13%.

Consider `Cc1ccc(CNc2ncnc3ccc(-c4ccc(CO)o4)cc23)o1`, for which the “activity change, negative = inhibition” value is 4.05%.

For the compound `C[C@@H]1CC[C@]2(C(=O)O)CC[C@]3(C)C(=CCC4[C@@]5(C)C[C@@H](O)[C@H](O)[C@@](C)(CO)C5CC[C@]43C)C2[C@]1(C)O` (stereo not given in full), the “activity change, negative = inhibition” value was -4.16% [at 28 µM].

Consider `Cc1cn2cc(C(=O)N(C)CCO)cc(NC3CCOc4cccc(C)c43)c2n1` (stereo not given), for which the “activity change, negative = inhibition” value is -12.4%.
